Sampled rows, rich in hits. Any-hit rate of the full collection: about 7.9%.
HCV inhibitor: HCV inhibition | Huh7.5.1 HCVcc-Cre infection, luciferase reporter, 44 h | Potency, µM (highest dose often 41.8 µM), without a hit: at the top dose activity change, negative = inhibition, usual class: inhibitors | actives 3.4% (n = 340,000); active means well fitted inhibition curve with a large enough effect; inconclusive means small, poorly fitted or top-dose-only effect, or another doubt; inactive means no such curve, though single readings can be large or run the other way; further: potency means the concentration at half of the fitted maximal effect
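1,000 cells/well; 4 h culture; + compound; + HCVcc-Cre (~0.5 moi); 44 h; luciferase substrate, RT 15 min; read 15 sec.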
HCMV antiviral: human cytomegalovirus inhibition; HFF cells, HCMV-luciferase reporter, 72 h; stronger effect = lower value; activity change, negative = inhibition, % at 57.5 µM; actives 4.5% (n = 410,000); in the data active means activity change below about -60%; inconclusive means no clear call, values can overlap the other calls; inactive means above about -39%
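Screen run at 2 compound doses on HFFs infected with reporter HCMV, MOI 1 PFU/cell. Luciferase activity from cell lysates at 72 h post infection gave inhibition relative to buffer-only and Salinomycin wells.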
MARV entry inh: blocks Marburg virus binding to or entry into cells; AID 540276; actives 1.8% (n = 300,000); Potency, µM (top dose mostly 37.8 µM), for the others: at the highest dose activity change, negative = inhibition, most hits filed as inhibitors; Marburg virus pseudotyped entry inhibition, cell reporter; calls by dose curve; tested in HEK293 cells; further: potency means the concentration at half of the fitted maximal effect
Lassa entry inh: Lassa virus entry inhibition; Lassa virus pseudotype entry inhibition, cell reporter; Potency, µM (doses to about 37.9 µM), for the others: top-dose activity change, negative = inhibition, most hits filed as inhibitors; actives 1.2% (n = 300,000); AID 540256; calls by dose curve; tested in HEK293 cells; further: potency means the concentration at half of the fitted maximal effect; nearly all actives have a fitted effect of over 50% in size
FMDV inh: antivirals against foot and mouth disease virus; FMDV antiviral cell-based qHTS; Potency, µM (doses to about 57.9 µM), without a hit: top-dose activity change, negative = inhibition, usual class: inhibitors; actives 1.2% (n = 410,000); AID 1159524; calls by dose curve; tested in HEK293T cells; further: read-out not given here; potency means the concentration at half of the fitted maximal effect; nearly all actives have a fitted effect of over 45% in size
Active calls of the source: *; ? = inconclusive; . = no result shown; [ ] = another dose, or the depositor's remark. On the % scale 0 is the no-effect control and ±100 the full control effect.

SMILES	HCV inhibitor	HCMV antiviral	MARV entry inh	Lassa entry inh	FMDV inh
CCOC(=O)N1CCc2cc(OC)c(OC)c3c2c1cc1cc(OC)c(OC)cc13	?	-11.5	7.94µM*	?	?
COc1ccc(-n2cc3ccc([N+](=O)[O-])cc3n2)cc1	?	-96.4*	?	?	-34.8%
COc1ccc2[nH]c3c(c2c1)CCN1C(=O)C(CC(=O)NCc2ccc(OC)c(OC)c2)C[C@H](C(=O)N2CCCCC2)[C@@]31CCc1ccccc1 (stereo not given in full)	10µM*	?	.	.	-27.4%
CCOC(=O)N1CCN(C(=O)C(NC(=O)c2ccc(C(C)(C)C)cc2)C(C)C)CC1 (stereo not given)	?	-61.7*	.	.	-27.8%
CC1CCCC(NC(=O)COC(=O)/C=C/c2ccc(F)cc2)C1C (stereo not given)	2.0%	0.0	-2.2%	-10.6%	-2.0%
CC(C)(C)OC(=O)C1=CC[C@@H](c2ccc(Cl)c(Cl)c2)N(S(=O)(=O)c2ccc(F)cc2)[C@H]1c1cccc(F)c1	.	-64.0*	.	.	?
COc1ccc(/C(C)=N/Nc2nc(C)cc(-c3ccccc3)n2)cc1	10µM*	-93.5*	2.51µM*	?	?
Cc1ccc(OCC(=O)NCCCNC(=O)c2ccncc2)cc1	-26.4%	-19.6	17.0%	2.9%	-3.6%
CC(C)N1CCc2c(sc(NC(=O)CCS(=O)(=O)c3ccccc3)c2C(N)=O)C1	-10.7%	-110.8*	.	.	12.1%
Cc1ccc(NC(=O)CSc2nc3ccccc3n2CC(=O)N(C)C2CCCCC2)cc1C	.	-13.7	.	?	-4.9%
Cc1cc(C(=O)COC(=O)c2n[nH]c(=O)c3ccccc23)c(C)n1C(C)C	30.7%	33.9	.	.	-12.1%
CCCn1c(=NC(=O)CS(=O)(=O)c2ccccc2)sc2cc(S(C)(=O)=O)ccc21	8.7%	?	-25.5%	-16.3%	-11.6%
O=C(NC(=S)Nc1ccc(CN2CCOCC2)cc1)c1ccc(-c2cccc(Cl)c2)o1	14.1µM*	?	.	.	35.5µM*
CCOc1ccc(-c2nc(S(=O)(=O)c3ccccc3)c(N3CCC(C(N)=O)CC3)o2)cc1	10.8%	5.5	.	.	9.5%
COc1cccc(C(=O)Nn2c(-c3cccs3)nc3ccccc3c2=O)c1OC	1.1%	-5.9	-4.5%	-3.4%	-26.8%
CCN(CC)S(=O)(=O)c1cc(NC(=O)c2ccc(Br)s2)ccc1C	10µM*	-82.7*	?	?	?
COC(=O)C1=C(c2cccc(OCc3ccccc3)c2)C[C@@H]2CC[C@H]1N2C(=O)NCc1ccc(C(C)(C)C)cc1	25.1µM*	-17.1	.	.	-9.5%
CCC(CC)c1nnc(NC(=O)c2cc([N+](=O)[O-])ccc2N2CCCCC2)s1	7.08µM*	-34.1	?	?	18.6%
Cc1nnc(Oc2ccc([N+](=O)[O-])cc2)c2ccccc12	-2.2%	-96.4*	.	.	43.1%
Cc1ccc(C(=O)NCc2cccnc2)cc1S(=O)(=O)N1CCCCCC1	?	-21.8	-30.7%	?	-26.9%
COc1ccc(C(=O)/C=C/Nc2ccc(S(=O)(=O)Nc3cc(OC)nc(OC)n3)cc2)c(OC)c1	-20.6%	-10.8	?	?	50.1%
Cc1ccc2oc(=O)c3cnn(CC(=O)Nc4ccccc4N4CCN(C)CC4)c3c2c1	14.1µM*	?	2.9%	.	-20.5%
Cc1ccc(OCCCCn2cnc3ccccc32)c(C)c1	?	-98.4*	?	?	-14.2%
COC(=O)c1ccc(C(=O)OC)c(NC(=O)c2cnn3c(C(F)F)cc(-c4ccccc4)nc23)c1	.	0.0	.	12.0%[46.1 µM]	-12.4%
CC(=O)Nc1ccc(C(=O)N/N=C/c2cc(Br)cc(Br)c2O)cc1	-7.6%	-7.8	10µM*	?	-14.4%
SMILES	HCV inhibitor	HCMV antiviral	MARV entry inh	Lassa entry inh	FMDV inh
O=C(NC1CCCc2ccccc21)c1cn2ccccc2n1 (stereo not given)	?	4.7	5.4%	7.3%	43.3%
CCOc1ccc(N2CC(C(=O)Nc3ccc4c(c3)OCCO4)CC2=O)cc1 (stereo not given)	0.6%	-33.0	-22.5%[46.1 µM]	14.6%	?
NNC(=O)c1[nH]c(-c2ccccc2)cc1-c1ccccc1	8.6%	-27.9	.	.	3.7%
CCN(CC)S(=O)(=O)c1ccc(N2CCOCC2)c(NC(=O)c2cccc3c(=O)c(C)c(-c4ccccc4)oc23)c1	8.91µM*	-8.4	.	.	?
COc1ccc(N2CCN(C(=O)c3cn(C)c(=O)c4c3c3ccccc3n4C)CC2)cc1	11.7%	183.0	-6.5%	-1.9%	40.5%
Cc1cc(CSc2ccccc2)ccc1NC(=O)c1ccc(C)c([N+](=O)[O-])c1	-27.7%	-36.0	-14.0%	2.6%	-9.8%
CC(=O)[C@@]1(C)OC(N)=C(C#N)[C@@H](c2ccccc2)C1(C#N)C#N	.	.	-0.1%	.	.
COc1ccc(NC(=O)c2cc([N+](=O)[O-])ccc2N2CCCCC2)cc1OC	25.1µM*	-18.1	?	?	-23.7%
COc1ccc(Br)cc1/C=N/NS(=O)(=O)c1ccccc1	.	-86.6*	.	.	8.8%
CNC(=O)CSc1nc2c(c(=O)n(C)c(=O)n2C)n1Cc1ccc(C)cc1	0.631µM*	63.2	0.8%	-14.5%	.
COC(=O)[C@@H]1[C@@H](CO)[C@@H]2Cn3c(cccc3=O)[C@@H]2N1C(=O)c1cnccn1	.	23.1	.	.	.
CCc1cccc(NC(=O)Cn2c3[n+](c4ccc(C(F)(F)F)cc42)CCCCC3)c1	?	-64.0*	17.1%	3.1%	-15.3%
CC(C)[C@@H](OCc1ccccc1)[C@H](C)CON=C1[C@H]2CCn3c(=O)n(-c4ccccc4)c(=O)n3[C@@H]2[C@H](O)[C@@H]2O[C@H]12	.	.	24.7%[14.2 µM]	.	.
Cc1ccc(N2C(=O)/C(=C/N3CCN(C(=O)c4ccco4)CC3)C(=O)NC2=S)cc1C	-4.1%	-101.0*	2.7%	5.6%	-0.1%
CCCCCC(=O)N/N=C(\C)c1ccccn1	?	-98.9*	7.08µM*	?	26.4%
O=C(O)c1cccc(N/N=C/c2cccs2)c1	9.5%	-27.6	1.46µM*	5.8µM*	2.24µM*
Cc1cc(Nc2ccc(C)c(Cl)c2)n2nc(-c3ccccc3)nc2n1	.	-27.1	11.0%[46.1 µM]	-4.3%[46.1 µM]	-20.1%
Cc1ccc(NC(=O)CCC(=O)NNC(=O)COc2ccc([N+](=O)[O-])cc2)c(C)c1	-1.0%	-11.7	.	.	-1.1%
CCC1Nc2ncnc(N3CCCCC3)c2N(Cc2ccc(OC)cc2)C1=O (stereo not given)	-0.3%	-16.0	.	.	-5.5%
COc1ccccc1OCC(=O)N(Cc1nc(-c2ccccc2)no1)C(C)C	3.16µM*	-5.3	?	7.94µM*	-2.1%
CCOc1ccc(NC(=O)CN2CCN(c3ccccc3C)CC2)cc1S(=O)(=O)N1CCCC1	?	-2.8	-4.1%	-4.9%	0.4%
Cc1cc(C)c2c(=N)c3ccccc3n(CCCCCCCCn3c4ccccc4c(=N)c4c(C)cc(C)nc43)c2n1	-24.8%	-74.6*	7.08µM*	?	0.0%
CCOc1ccc(NC(=O)CSCC(=O)O)cc1	11.0%	7.2	13.0%	3.0%	-5.1%
CN1CCN(S(=O)(=O)c2ccc(N(C)Cc3ccc(OC(F)F)cc3)c([N+](=O)[O-])c2)CC1	11.2µM*	?	?	-14.4%	?
COC(=O)[C@H](C)Sc1nc2c(c(=O)n(C)c(=O)n2C)n1CCC(C)C	.	.	-14.0%	.	.
